About 79,000 compounds went through this panel and 15% of them were active in at least one assay; those are over-represented in the sample as a whole. Activity calls are given as the source filed them. Cut-off read from the data, not from the text of the source: active = growth inhibition above about 70%; inactive = the rest. Where a SMILES comes first, the peptide text is derived from it. The star is where a group is joined. Cbz = O=C(OCc1ccccc1)*
Legend:
[1] = NCI Yeast Anticancer Drug Screen. Data for the rad50 strain (AID 155);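 note: 0% = growth of vehicle-only cultures of the same strain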; details: S. cerevisiae rad50 strain growth inhibition; at 50.0 µM; hits give high values
How it was run: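 Relative growth inhibition (compound vs vehicle) was measured in yeast with a defined repair-gene alteration.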

[2] = NCI Yeast Anticancer Drug Screen. Data for the mec2-1 strain (AID 157); details: S. cerevisiae mec2-1 strain, at 50.0 µM, hits give high values
How it was run: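 Growth inhibition is read against vehicle-treated controls after compound exposure of the mec2-1 yeast strain, which is defective in DNA damage repair or cell cycle control.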

[3] = NCI Yeast Anticancer Drug Screen. Data for the sgs1 mgt1 strain (AID 161);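 note: 0% = growth of cultures given vehicle only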; details: S. cerevisiae sgs1 mgt1 strain, at 50.0 µM, hits give high values
How it was run: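 This yeast growth screen uses a strain with defined DNA-repair lesions; compound-treated growth is compared with vehicle-treated growth.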

[4] = NCI Yeast Anticancer Drug Screen. Data for the cln2 rad14 strain (AID 165);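 note: 0% = growth equal to vehicle treated cultures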; details: S. cerevisiae cln2 rad14 strain, at 50.0 µM, hits give high values
How it was run: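 Growth inhibition, relative to vehicle-treated controls, is the read-out. The test organism is a yeast strain with defined genetic alterations, cln2 rad14.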

[5] = NCI Yeast Anticancer Drug Screen. Data for the bub3 strain (AID 167); details: S. cerevisiae bub3 mutant strain, at 50.0 µM, hits give high values
How it was run: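 Screening used yeast with an engineered genetic alteration affecting cell cycle control. Compound-exposed cultures were compared with vehicle cultures, and reduced growth was taken as inhibition.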

[6] = NCI Yeast Anticancer Drug Screen. Data for the mlh1 rad18 strain (AID 175); details: S. cerevisiae mlh1 rad18 strain growth inhibition; at 50.0 µM; hits give high values
How it was run: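 Cells of a genetically altered yeast strain, deficient in DNA damage repair, were treated with compound. Their growth was then compared with that of vehicle-treated cultures to give inhibition.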

Measured: growth inhibition

O=C(O)C1C2CCC(O2)C1C(=O)Nc1cccc2cccnc12 (stereo unspecified)
inactive: [1] 15.3% | [2] 12.4% | [3] -10.2% | [4] -1.15% | [5] 22.5% | [6] 17.8%

C=CC(=O)Nc1ccc(Br)cc1
inactive: [1] 2.85% | [2] -9.2% | [3] -4.35% | [4] -6.9% | [5] 8.65% | [6] 2.35%

Cc1cc(C(=O)C(C(c2ccccc2)N2CCOCC2)N2CCOCC2)ccc1Cl (stereo unspecified)
inactive: [1] 4.6% | [2] 7.15% | [3] 12.8% | [4] -1.35% | [5] 10.8% | [6] 26.9%

c1ccc(CN2CCCCC(Sc3ccccc3)CC2)cc1 (stereo unspecified)
active: [1] 90.2% | [2] 93.8% | [3] 92.2% | [4] 90.5% | [5] 89.7% | [6] 90.9%

OCCCCN(CCO)CCCCO
inactive: [1] -2.75% | [2] -7.25% | [3] -1.5% | [4] -12.4% | [5] 13.9% | [6] -3.5%

CC12CCC3c4ccc(OC(=O)C56C=CC(=O)C5C5C=CC6CC5)cc4CCC3C1CCC2=O (stereo unspecified)
inactive: [1] 11.6% | [2] -16.8% | [3] -2.2% | [4] 16.1% | [5] -4.05% | [6] 0.05%

O=S(=O)(CCN1CCCCC1)c1ccc(F)cc1
inactive: [1] 21.4% | [2] -12.5% | [3] 3.05% | [4] -10.8% | [5] 2.4% | [6] 9.95%

CCOC(=O)CC(=O)C1CCC2C3CC=C4CC(O)CCC4(C)C3CCC12C (stereo unspecified)
inactive: [1] 36.5% | [2] 8.3% | [3] 47.4% | [4] 25.9% | [5] 2.1% | [6] 33.9%

COc1cccc(Nc2sc(C(=O)c3cc4cc(Cl)ccc4o3)c(N)c2C#N)c1
inactive: [1] -11.1% | [2] -8.65% | [3] -20.6% | [4] -2.75% | [5] -3.55% | [6] -7.55%

Cc1[nH]c(=O)[nH]c(=O)c1/C=C/C(=O)NC(CO)CSC(C)C (stereo unspecified)
inactive: [1] -2% | [2] 27.1% | [3] -7.75% | [4] -3.9% | [5] 8.4% | [6] 9.55%

O=C(O)C1CCCCN1C(=O)c1ccccc1 (stereo unspecified)
inactive: [1] -26.6% | [2] -8.4% | [3] -12.2% | [4] -0.05% | [5] -21.2% | [6] -15.5%

CCC(c1ccc(OCC(=O)N2CC2)cc1)C(CC)c1ccc(OCC(=O)N2CC2)cc1 (stereo unspecified)
inactive: [1] 11.8% | [2] 10.3% | [3] 13.5% | [4] 17.8% | [5] -0.35% | [6] 1.75%

CC1CCC(CCBr)CC1 (stereo unspecified)
inactive: [1] 5.8% | [2] -9.9% | [3] 5.15% | [4] -3.15% | [5] 0.9% | [6] 2.25%

OCCCCCCN=Cc1ccccc1O.OCCCCCCN=Cc1ccccc1O.[Cu]
inactive: [1] 47.9% | [2] -1.2% | [4] -48.2% | [5] 4.25% | [6] 14.8%
active: [3] 72.2%

O=C(NCCCN1CC2CCCC2C1)C(c1ccccc1)c1ccccc1 (stereo unspecified)
inactive: [1] -22.9% | [2] -2.55% | [3] -41.8% | [4] -5.3% | [5] -10.7% | [6] -24.3%

Cc1nn(C(=O)c2ccc(Cl)cc2)c2c1C(c1ccccc1[N+](=O)[O-])SC(N)=N2 (stereo unspecified)
inactive: [1] -9.6% | [2] -1.5% | [3] 7.05% | [4] 33% | [5] 27.6% | [6] -9.05%

Cc1ccccc1OCC1COCN(Cc2ccccc2)CO1 (stereo unspecified)
inactive: [1] 18.8% | [2] 21.2% | [3] 28.1% | [4] 20.6% | [5] 6.95% | [6] 32.9%

CC(=O)Nc1cc2c(s1)CCC1CC(=O)NN=C21 (stereo unspecified)
inactive: [1] -12.4% | [2] -25.6% | [3] -31.8% | [4] 1.9% | [5] -9.35% | [6] -11.5%

Clc1cccc(CC(Br)Br)c1
inactive: [1] 14.8% | [2] 4.45% | [3] 6.75% | [4] 23% | [5] -4.65% | [6] 14.5%

C=CCn1c(C23CC4CC(CC(C4)C2)C3)n[nH]c1=S
inactive: [1] 27.6% | [2] 37.7% | [3] -8.45% | [4] 19.2% | [5] 3.55% | [6] -26.3%

c1cnn([B-]2(n3cccn3)n3ccc[n+]3[B-](n3cccn3)(n3cccn3)n3ccc[n+]32)c1
inactive: [1] 0.85% | [2] -11.6% | [3] 9.2% | [4] -8.85% | [5] 14.1% | [6] -4.05%

CC(C)c1ccc2c(c1)C=C1OC(=O)[C@]3(C)CCC[C@@]2(C)C13 (stereo partly specified)
inactive: [1] 35.1% | [2] 21.9% | [3] 54.2% | [4] 40% | [5] 26.4% | [6] 17.1%

CCOC(=O)/C=C(\N=P(c1ccccc1)(c1ccccc1)c1ccccc1)C(F)(F)C(F)(F)C(F)(F)C(F)(F)C(F)(F)F
inactive: [1] 19.4% | [2] 4% | [3] 32.4% | [4] 18.4% | [5] 20.2% | [6] 45.2%

CC(=O)OC1CCC(C(C)C)CC1 (stereo unspecified)
inactive: [1] 4.35% | [2] -2.95% | [3] -0.25% | [4] -28.2% | [5] 1.15% | [6] -13.1%

C=CC(=O)OCC(C)(C)[N+](=O)[O-]
inactive: [1] 18.4% | [2] 15.7% | [3] 12.8% | [4] 2.35% | [5] -3.65% | [6] 1.55%

COc1ccc(S(=O)(=O)N2OC2c2ccccc2)cc1 (stereo unspecified)
inactive: [1] -22.2% | [2] 2.65% | [3] 14.7% | [4] 10% | [5] 1.65% | [6] -6%

CCN(CC)CC1CCCCN1CC(=O)N1c2ccccc2NC(=O)c2ccccc21 (stereo unspecified)
inactive: [1] -6.85% | [2] -3.25% | [3] 5.25% | [4] -6.1% | [5] -1.9% | [6] 5.95%

Cc1nc2n(c1C(N)=O)CCS2
inactive: [1] 5.15% | [2] -5.65% | [3] -5% | [4] -55.8% | [5] -10.7% | [6] -10.7%

C=CCc1c(Cl)nc(Cl)nc1Cl
inactive: [1] -14.8% | [2] 22.6% | [3] 10.3% | [4] -69.2% | [5] 7.1% | [6] -23.6%

COc1cccc(NC(=O)CC(=O)N2N=C(C)C(N=Nc3ccc(S(=O)(=O)c4ccc(N=NC5C(=O)N(C(=O)CC(=O)Nc6cccc(OC)c6)N=C5C)cc4)cc3)C2=O)c1 (stereo unspecified)
inactive: [1] 27.4% | [2] 15.8% | [3] 8.9% | [4] -16.4% | [5] -2% | [6] 29.1%

COC(=O)C(CC(C)C)NC(=O)C(CCCN=C(N)N)NC(=O)OCc1ccccc1 (stereo not drawn) (Cbz-Arg-Leu-OMe; configuration not given here)
inactive: [1] -27.7% | [2] -17.6% | [3] -15.7% | [4] 4.15% | [5] -10.3% | [6] -12.8%

Clc1ccc(CCc2ccncn2)c(Cl)c1
inactive: [1] 17.5% | [2] 16.1% | [3] 5.7% | [4] 17.7% | [5] 14.7% | [6] 51.6%

CNC(=O)N(C)c1cc(N(C)C)nc(OC)n1
inactive: [1] -16.4% | [2] -34.6% | [3] -19.4% | [4] -9.4% | [5] -20.8% | [6] -23.4%

CSCCC(NC(c1ccccc1)c1ccccc1)[P+](=O)O (stereo unspecified)
inactive: [1] -53.4% | [2] -44.8% | [3] -37.5% | [4] -5.15% | [5] -3.65% | [6] -40.1%

COc1cccc(Br)c1OC
inactive: [1] -5.4% | [2] 1.2% | [3] 20.8% | [4] 38.6% | [5] 31.9% | [6] -3.1%

C=CCOc1ccc(S(=O)(=O)c2ccc(OCC=C)cc2)cc1
inactive: [1] 3.55% | [2] -7.9% | [3] -2.55% | [4] -27.7% | [5] 8.2% | [6] -4.35%

CCCN=C(N)NC#N
inactive: [1] 16.9% | [2] 0.8% | [3] -2.4% | [4] 7.85% | [5] -16.6% | [6] 15.1%

S=C(S)NC1CCCCC1
inactive: [1] -28.9% | [2] -18.3% | [3] -12.2% | [4] -44% | [5] -13.1% | [6] -3.75%

O=C1c2ccccc2NC(c2cc(Cl)cc(Cl)c2O)N1CCc1ccccn1 (stereo unspecified)
inactive: [1] 8.05% | [2] -21.9% | [3] -14.4% | [4] 14.7% | [5] -25.1% | [6] -11.9%

COc1ccc(-c2c3c([nH]c(=S)c2C#N)CCC3)cc1
inactive: [1] 8.65% | [2] 4.5% | [3] 33% | [4] 22.7% | [5] 28.7% | [6] 34.4%

O=C(N[C@@H](CCl)[C@H](Cl)c1ccc([N+](=O)[O-])cc1)c1ccc([N+](=O)[O-])o1
active: [1] 85.3% | [2] 76.2% | [3] 93.3% | [4] 83.7% | [5] 87.3% | [6] 92.8%
